Data taken from PubChem BioAssay AID1159580 (chemical genetic matrix, 2015).
Values joined by “and” are separate entries in the source; they are usually repeats but may differ in a detail not shown here. Equal entries are not always repeated. About 2,000 (36%) of roughly 5,500 compounds were called active. Inconclusive results (about 18%) are left out. Cut-off read from the data, not from the text of the source: active = normalized growth mostly below about 0.91 (no sharp cut-off); inconclusive = no clear call, values can overlap the other calls; inactive = mostly above about 0.92. This is one part of the list.

Assay: chemical genetic growth profiling, strain panel (AID 1159580);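 note: tested at 20 µM; growth read once vehicle control cultures reached saturation at 30 °C; 1 = growth at the plate median or of vehicle wells; lower values mean less growth of the strain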
Settings: growth OD

Measured: normalized growth

CN(C)CCCN1c2ccccc2Sc2ccccc21
inactive: S. cerevisiae deletion strains, locus YJR075W, strain HOC1, stronger effect = lower value 0.995 and 1 | S. cerevisiae deletion strains, locus YKL009W, strain mrt4, stronger effect = lower value 1.02 | S. cerevisiae deletion strains, locus YKL068W, stronger effect = lower value 1.01 | S. cerevisiae deletion strains, locus YKL085W, strain MDH1 (second series), stronger effect = lower value 1 | S. cerevisiae deletion strains, locus YKL085W, strain MDH1, stronger effect = lower value 1 | S. cerevisiae deletion strains, locus YKL160W, strain elf1, stronger effect = lower value 1.04 | S. cerevisiae deletion strains, locus YKL190W, strain CNB1, stronger effect = lower value 1 | S. cerevisiae deletion strains, locus YKR001C, strain vps1, stronger effect = lower value 1.02 | S. cerevisiae deletion strains, locus YKR026C, strain gcn3, stronger effect = lower value 0.989 | S. cerevisiae deletion strains, locus YKR091W, strain srl3, stronger effect = lower value 0.984 | S. cerevisiae deletion strains, locus YLL001W, strain dnm1, stronger effect = lower value 0.978 | S. cerevisiae deletion strains, locus YLL026W, stronger effect = lower value 0.98 | S. cerevisiae deletion strains, locus YLL041C, strain sdh2, stronger effect = lower value 0.99 | S. cerevisiae deletion strains, locus YLR027C, strain aat2, stronger effect = lower value 0.999 | S. cerevisiae deletion strains, locus YLR039C, strain RIC1, stronger effect = lower value 1.19 | S. cerevisiae deletion strains, locus YLR058C, strain SHM2, stronger effect = lower value 1 | S. cerevisiae deletion strains, locus YLR102C, strain apc9, stronger effect = lower value 1.01 | S. cerevisiae deletion strains, locus YLR113W, strain HOG1, stronger effect = lower value 1.01 | S. cerevisiae deletion strains, locus YLR221C, strain rsa3, stronger effect = lower value 0.992 | S. cerevisiae deletion strains, locus YLR258W, strain gsy2, stronger effect = lower value 0.983 | S. cerevisiae deletion strains, locus YLR262C, strain YPT6 (second series), stronger effect = lower value 1.01 | S. cerevisiae deletion strains, locus YLR262C, strain YPT6, stronger effect = lower value 1.23 | S. cerevisiae deletion strains, locus YLR268W, strain sec22, stronger effect = lower value 1.01 | S. cerevisiae deletion strains, locus YLR320W, strain mms22, stronger effect = lower value 0.996 | S. cerevisiae deletion strains, locus YLR330W, strain CHS5, stronger effect = lower value 1.01 | S. cerevisiae deletion strains, locus YLR342W, strain FKS1 (second series), stronger effect = lower value 0.99 | S. cerevisiae deletion strains, locus YLR342W, strain FKS1, stronger effect = lower value 0.977 | S. cerevisiae deletion strains, locus YLR357W, strain rsc2, stronger effect = lower value 0.989 | S. cerevisiae deletion strains, locus YLR370C, strain arc18, stronger effect = lower value 1 | S. cerevisiae deletion strains, locus YLR371W, strain rom2, stronger effect = lower value 1.01 | S. cerevisiae deletion strains, locus YLR384C, strain iki3, stronger effect = lower value 0.997 | S. cerevisiae deletion strains, locus YLR418C, strain cdc73, stronger effect = lower value 0.988 | S. cerevisiae deletion strains, locus YML016C, strain PPZ1, stronger effect = lower value 1.01 | S. cerevisiae deletion strains, locus YML032C, strain rad52, stronger effect = lower value 1.01 | S. cerevisiae deletion strains, locus YML120C, strain ndi1, stronger effect = lower value 0.99 | S. cerevisiae deletion strains, locus YML124C, strain tub3, stronger effect = lower value 1.01 | S. cerevisiae deletion strains, locus YMR058W, strain fet3, stronger effect = lower value 0.982 | S. cerevisiae deletion strains, locus YMR078C, strain ctf18, stronger effect = lower value 1.01 | S. cerevisiae deletion strains, locus YMR125W, strain sto1, stronger effect = lower value 0.947 | S. cerevisiae deletion strains, locus YMR129W, stronger effect = lower value 1 | S. cerevisiae deletion strains, locus YMR205C, strain PFK2, stronger effect = lower value 1 | S. cerevisiae deletion strains, locus YMR223W, strain ubp8, stronger effect = lower value 0.999 | S. cerevisiae deletion strains, locus YMR231W, strain pep5, stronger effect = lower value 0.986 | S. cerevisiae deletion strains, locus YMR263W, strain SAP30, stronger effect = lower value 0.999 and 0.981 | S. cerevisiae deletion strains, locus YMR307W, strain GAS1, stronger effect = lower value 1.03 and 1.02 | S. cerevisiae deletion strains, locus YNL067W, strain RPL9B, stronger effect = lower value 0.988 | S. cerevisiae deletion strains, locus YNL071W, strain lat1, stronger effect = lower value 0.996 | S. cerevisiae deletion strains, locus YNL128W, strain TEP1, stronger effect = lower value 1.01 and 0.994 | S. cerevisiae deletion strains, locus YNL153C, strain GIM3, stronger effect = lower value 1.09 | S. cerevisiae deletion strains, locus YNL175C, strain NOP13, stronger effect = lower value 0.983 | S. cerevisiae deletion strains, locus YNL183C, strain NPR1, stronger effect = lower value 0.965 | S. cerevisiae deletion strains, locus YNL209W, strain ssb2, stronger effect = lower value 0.971 | S. cerevisiae deletion strains, locus YNL224C, strain SQS1, stronger effect = lower value 1.01 | S. cerevisiae deletion strains, locus YNL233W, strain BNI4, stronger effect = lower value 1.01 | S. cerevisiae deletion strains, locus YNL248C, strain rpa49, stronger effect = lower value 0.976 | S. cerevisiae deletion strains, locus YNL250W, strain rad50, stronger effect = lower value 1.01 | S. cerevisiae deletion strains, locus YNL271C, strain bni1, stronger effect = lower value 1.01 | S. cerevisiae deletion strains, locus YNL298W, strain CLA4, stronger effect = lower value 1 | S. cerevisiae deletion strains, locus YNL307C, strain MCK1, stronger effect = lower value 1.02 | S. cerevisiae deletion strains, locus YNL322C, strain KRE1 (second series), stronger effect = lower value 1.01 | S. cerevisiae deletion strains, locus YNL322C, strain KRE1, stronger effect = lower value 1 and 0.958 | S. cerevisiae deletion strains, locus YNR049C, strain mso1, stronger effect = lower value 0.996 | S. cerevisiae deletion strains, locus YNR052C, strain pop2, stronger effect = lower value 1.01 | S. cerevisiae deletion strains, locus YOL006C, strain TOP1, stronger effect = lower value 0.983 | S. cerevisiae deletion strains, locus YOL012C, strain htz1 0.964 | S. cerevisiae deletion strains, locus YOL147C, strain pex11, stronger effect = lower value 1.01 | S. cerevisiae deletion strains, locus YOR001W, strain rrp6, stronger effect = lower value 0.96 | S. cerevisiae deletion strains, locus YOR061W, strain CKA2, stronger effect = lower value 1.01 | S. cerevisiae deletion strains, locus YOR069W, strain VPS5, stronger effect = lower value 0.995 | S. cerevisiae deletion strains, locus YOR070C, strain gyp1, stronger effect = lower value 0.986 | S. cerevisiae deletion strains, locus YOR080W, strain dia2, stronger effect = lower value 1.01 | S. cerevisiae deletion strains, locus YOR083W, strain WHI5 (second series), stronger effect = lower value 0.98 | S. cerevisiae deletion strains, locus YOR083W, strain WHI5, stronger effect = lower value 0.971 | S. cerevisiae deletion strains, locus YOR106W, strain vam3, stronger effect = lower value 0.968 | S. cerevisiae deletion strains, locus YOR136W, strain idh2, stronger effect = lower value 1.02 | S. cerevisiae deletion strains, locus YOR144C, strain elg1, stronger effect = lower value 1.01 | S. cerevisiae deletion strains, locus YOR184W, strain ser1, stronger effect = lower value 1.08 | S. cerevisiae deletion strains, locus YOR231W, strain MKK1, stronger effect = lower value 0.986 | S. cerevisiae deletion strains, locus YOR265W, strain rbl2, stronger effect = lower value 1 | S. cerevisiae deletion strains, locus YOR270C, strain vph1, stronger effect = lower value 0.898 | S. cerevisiae deletion strains, locus YOR290C, strain snf2, stronger effect = lower value 1.01 | S. cerevisiae deletion strains, locus YOR316C, strain cot1, stronger effect = lower value 1.02 | S. cerevisiae deletion strains, locus YPL051W, strain arl3, stronger effect = lower value 1 | S. cerevisiae deletion strains, locus YPL055C, strain LGE1, stronger effect = lower value 1.01 | S. cerevisiae deletion strains, locus YPL078C, strain atp4, stronger effect = lower value 1.01 | S. cerevisiae deletion strains, locus YPL106C, strain sse1, stronger effect = lower value 0.999 | S. cerevisiae deletion strains, locus YPL240C, strain hsp82, stronger effect = lower value 0.985 | S. cerevisiae deletion strains, locus YPL241C, strain CIN2, stronger effect = lower value 0.999 | S. cerevisiae deletion strains, locus YPL256C, strain CLN2, stronger effect = lower value 1.01 | S. cerevisiae deletion strains, locus YPR119W, strain clb2, stronger effect = lower value 1 | S. cerevisiae deletion strains, locus YPR141C, strain kar3, stronger effect = lower value 1.01 | S. cerevisiae deletion strains, locus YPR163C, strain tif3, stronger effect = lower value 1.01 | S. cerevisiae deletion strains, locus YPR167C, strain met16, stronger effect = lower value 1.01 | S. cerevisiae deletion strains, strain wtn01, stronger effect = lower value 1.02 | S. cerevisiae strains, strain wild type, stronger effect = lower value 0.992
